Data taken from ChEMBL document CHEMBL4513216, “Probing the Open Global Health Chemical Diversity Library for Multistage-Active Starting Points for Next-Generation Antimalarials” (ACS Infect Dis, 2020).
In all, about 69,000 compounds went through this assay and about 8,600 (12%) showed an effect of 50% or more. The list comes from a sample in which strong results are over-represented; it also holds similar structures and randomly drawn compounds.

test system: Plasmodium berghei; assay: Screen against P. berghei liver stage (PbLuc), transformed with Luciferase, at 10uM; format: functional, HepG2; conditions: tested at 10 uM

Row | SMILES | INHIBITION
1 | CC(C)N1CCC(NCc2cccnc2N(C)Cc2ccccc2)CC1 | 37.8%
2 | Cc1ccc(Sc2ccc(CN3CCC4(CC3)NCCNC4=O)o2)cc1 | 66.1%
3 | CCc1cc(N2CCC(NC(=O)CCC3CCCO3)CC2)ncn1 (stereo not given) | 37.6%
4 | COc1c(C2CCCN2Cc2cc(C)no2)c(C)nn1C (stereo not given) | 0.938%
5 | Cc1ccc(NC2CCN(C(=O)c3ccc(C)o3)CC2)nn1 | 51.65%
6 | O=C(NC[C@H]1OC[C@@H](NCc2ccccc2)[C@@H]1O)Nc1ccccc1 | 17.7%
7 | CN(C(=O)Cc1ccc(NC(=O)NC2CCC2)cc1)c1ccccc1 | 55.3%
8 | CNC(=O)c1cc(C2CCCNC2)n[nH]1 (stereo not given) | 5.34%
9 | NC(=O)Cc1csc(NC(=O)C2CSCCC(=O)N2)n1 (stereo not given) | 32.1%
10 | COCCN1CCN(Cc2nc(-c3ccoc3)no2)CC1 | 31.1%
11 | CCN1CCN(C(=O)c2scnc2C)CC1 | 26.4%
12 | Cc1cccc(OCC(=O)NS(=O)(=O)Cc2ccccc2)c1 | 22.9%
13 | CCN(CC1CN(Cc2nc(C3CC3)no2)CCO1)c1cccnn1 (stereo not given) | 87.6%
14 | CS(=O)(=O)c1ccc(CNC2CCCN(c3cccnn3)C2)cc1 (stereo not given) | 39.5%
15 | CCCOc1ccccc1C(N)CC(C)C (stereo not given) | 80.9%
16 | CCCn1cc(NC(=O)NCC2CCS(=O)(=O)C2)nn1 (stereo not given) | 16.6%
17 | O=C(CCOc1ccc(Cl)cc1)NCCCn1cccn1 | 48.8%
18 | Cn1ccnc1CN1CCCCC1c1nc(-c2ccccc2)no1 (stereo not given) | 30.4%
19 | CSCCC(=O)N1CCCC(n2ccnc2)C1 (stereo not given) | -6.14%
20 | CSCc1noc(CNC(=O)C2CCN(C(=O)C3CCCC3)CC2)n1 | -26%
21 | CC(=O)N1CCC(c2n[nH]c3nccnc23)CC1 | 8.53%
22 | CCc1c(C(=O)N2CCN(CC(N)=O)CC2)cnn1C(C)(C)C | 53.8%

Row | SMILES | INHIBITION
23 | Cc1nc(C)n(CC2CN(Cc3noc(C4CC4)n3)CCO2)n1 (stereo not given) | 16.8%
24 | CN1CCN(CCCNC(=O)c2nc3ccccc3c(=O)[nH]2)CC1 | 24.2%
25 | CC1(C)CC(CC(=O)N2CC(C)(C)[C@@](C)(O)C2)CC(C)(C)N1 | 70.2%
26 | CNC(=O)CN1C(=O)CN(C(=O)COC)CCC(OC)c2ccccc21 (stereo not given) | 48.7%
27 | c1nc2c(c(NC3CCc4ncnn4C3)n1)CCC2 (stereo not given) | 76.7%
28 | CSC(C)C(=O)N(C)CCCc1cc(-c2ccccc2)no1 (stereo not given) | 57.75%
29 | NS(=O)(=O)N1CCc2ccc(NC(=O)CCc3ccncc3)cc21 | 38.5%
30 | O=C(c1cc(C2CC2)on1)N1CCCC(n2cncn2)C1 (stereo not given) | 56.6%
31 | C[C@H]1C[C@H]2CN(C(=O)CCc3ccccc3)CC[C@H]2O1 | -19%
32 | CN1CCC(N2CCOC[C@H]2c2nc(-c3ccncc3)c[nH]2)CC1 | 35.8%
33 | COc1nc2c(cc1C(=O)N1CCCC1c1ccccn1)CCC2 (stereo not given) | 1.74%
34 | Cc1cc(S(=O)(=O)N2CCCc3cc(Cl)ccc32)sc1C(=O)O | -12.5%
35 | Cn1nc(Cn2ccnc2)c2c1CN(c1nccs1)C2 | 3.88%
36 | O=C(CCn1cncn1)N1CCCC(CO)(CCCc2ccccc2)C1 (stereo not given) | 72.3%
37 | CC(NC(=O)NCc1ccoc1)c1ccc2c(c1)CCC(=O)N2 (stereo not given) | 36.4%
38 | CCn1cc(NC(=O)NCC(O)COc2ccccc2)cn1 (stereo not given) | 60.5%
39 | Cc1cc(NC(=O)CN2CCCC2c2noc(C)n2)n(C)n1 (stereo not given) | -25.8%
40 | O=C(C1CCCCC1)N1CCC(n2nc(-c3ccco3)ccc2=O)CC1 | 40%
41 | CC(NC(=O)c1ccsc1)c1ccc2c(c1)NC(=O)CO2 (stereo not given) | 29.25%
42 | Cc1cc2cc(C(=O)N[C@@H]3CC[C@@H](N4CCCC4)[C@@H]3O)ccc2o1 | 26.3%
43 | Cc1cccc(-n2cnnc2CCCN2CCOCC2)c1 | 34.4%
44 | C[C@@H]1CN(C(=O)c2ccsc2)C[C@]12CCN(c1ccsc1)C2=O | 35.3%

Row | SMILES | INHIBITION
45 | Cc1ccc(C(=O)N2CCC(Oc3cccc(C)c3C)CC2)c(=O)[nH]1 | 45.5%
46 | COc1ccc(CNC(=O)Nc2ccc(=O)n(C)c2)cc1 | 29%
47 | Cc1nc(N(C)C)nc(C)c1NC(=O)c1ccccc1C(F)(F)F | 46.3%
48 | Cc1cc(C)c(CNC(=O)NC2COc3ccccc3C2)c(=O)[nH]1 (stereo not given) | 10.6%
49 | Cc1nc(C2(O)CCCNCC2)sc1CCOc1ccc(F)cc1 (stereo not given) | 47.2%
50 | NC(=O)c1ccccc1-n1cc(-c2cccc(C(=O)O)c2)cn1 | 71.5%
51 | Cc1ccc(O[C@@H]2C[C@H]3CN(C(=O)c4cccnc4)CCN3C2)cc1 | -2.25%
52 | Cc1noc(C)c1CCC(=O)NCCc1cccs1 | -1.99%
53 | CS(=O)(=O)NC1CCN(Cc2ccc(OCc3ccccn3)cc2)CC1 | -1.83%
54 | CS(=O)(=O)c1cccc(C(=O)NCc2nc3cc(F)ccc3[nH]2)c1 | 64.5%
55 | COc1ccnc(N2CCCN(Cc3ncc(C(C)C)o3)CC2)n1 | 9.76%
56 | CNC(=O)CCc1cc(C)nc(C2CCN(c3cnccn3)CC2)c1 | 34.65%
57 | O=C(Cn1ncc(N2CCCC2)cc1=O)Nc1ccc2nccnc2c1 | 6.69%
58 | Cc1ncsc1CN1CC[C@H]2OCC[C@@]2(C(=O)N2CCOCC2)C1 | 11.4%
59 | O=C(COCCOc1ccccc1)NC1CCN(c2ccccn2)CC1 | -10.7%
60 | Cc1nc[nH]c1-c1nccn1CCN1CCCC1=O | -4.95%
61 | Cc1nc(N2C[C@@H](CN3CCCCC3)[C@@H](CO)C2)c2sccc2n1 | 46.4%
62 | O=C(NCC1CCS(=O)(=O)C1)N(Cc1ccncc1)C1CC1 (stereo not given) | -1.15%
63 | CC(C)c1n[nH]c(C2CN(C(=O)c3cc(Cl)c[nH]3)CCO2)n1 (stereo not given) | -17.4%
64 | Cc1nc(C)n(CC2CCCN(Cc3cc(C#N)ccc3F)C2)n1 (stereo not given) | -2.53%
65 | O=c1ccc2c([nH]1)CCN(S(=O)(=O)c1ccc3c(c1)OCCO3)C2 | 26%
